Assay results as given in PubChem BioAssay AID1159580 (chemical genetic matrix, 2015).
“And” between values parts separate entries of the source, which are not always exact repeats. Identical values can stand only once. Screen size: about 5,500 compounds; about 2,000 (36%) were called active. About 18% were inconclusive and are not listed. Cut-off read from the data, not from the text of the source: active = normalized growth mostly below about 0.91 (no sharp cut-off); inconclusive = no clear call, values can overlap the other calls; inactive = mostly above about 0.92. The list shows a part of the results.

Assay: chemical genetic growth profiling, strain panel (AID 1159580);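 note: tested at 20 µM; growth read once vehicle control cultures reached saturation at 30 °C; 1 = growth at the plate median or of vehicle wells; lower values mean less growth of the strain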
Details: S. cerevisiae deletion strains, growth OD

Measured: normalized growth

CCN(CC)C(=O)N1CCN(C)CC1
inactive: locus YAL021C, strain ccr4, hits give low values 0.984 | locus YAL026C, strain drs2, hits give low values 0.967 | locus YAL030W, strain snc1, hits give low values 0.967 | locus YBL061C, strain skt5, hits give low values 0.976 | locus YBR009C, strain hhf1, hits give low values 0.957 | locus YBR021W, strain FUR4, hits give low values 0.974 | locus YBR023C, strain chs3, hits give low values 0.981 | locus YBR171W, strain sec66, hits give low values 0.99 | locus YBR229C, strain ROT2, hits give low values 1.01 | locus YBR231C, strain swc5, hits give low values 0.97 | locus YBR279W, strain paf1, hits give low values 0.981 | locus YCL011C, strain gbp2, hits give low values 0.971 | locus YCL016C, strain dcc1, hits give low values 0.973 | locus YCL029C, strain bik1, hits give low values 0.999 | locus YCL069W, strain vba3, hits give low values 0.984 | locus YCR088W, strain abp1, hits give low values 0.994 | locus YDL005C, strain med2, hits give low values 0.963 | locus YDL035C, strain GPR1, hits give low values 1.04 | locus YDL040C, strain nat1, hits give low values 0.973 | locus YDL074C, strain BRE1, hits give low values 1.03 | locus YDL101C, strain DUN1, hits give low values 1.01 | locus YDL134C, strain PPH21, hits give low values 1.04 | locus YDL185W, strain tfp1, hits give low values 0.994 | locus YDL192W, strain arf1, hits give low values 1 | locus YDR001C, strain nth1, hits give low values 0.958 | locus YDR069C, strain doa4, hits give low values 0.976 | locus YDR101C, strain arx1, hits give low values 1 | locus YDR137W, strain rgp1, hits give low values 0.917 | locus YDR150W, strain NUM1, hits give low values 1.02 | locus YDR159W, strain sac3, hits give low values 0.964 | locus YDR162C, strain NBP2, hits give low values 1.02 | locus YDR195W, strain ref2 0.943 | locus YDR297W, strain sur2, hits give low values 0.979 | locus YDR318W, strain mcm21, hits give low values 1.01 | locus YDR334W, strain swr1, hits give low values 0.982 | locus YDR335W, strain msn5, hits give low values 0.95 | locus YDR388W, hits give low values 1 | locus YDR392W, strain spt3, hits give low values 0.956 | locus YDR502C, strain sam2, hits give low values 1 | locus YEL003W, strain gim4, hits give low values 0.965 | locus YEL037C, strain rad23, hits give low values 0.978 | locus YEL061C, strain CIN8 (second series), hits give low values 0.973 | locus YEL061C, strain CIN8, hits give low values 1.01 | locus YER015W, strain faa2, hits give low values 0.979 | locus YER016W, strain bim1, hits give low values 0.94 | locus YER110C, hits give low values 0.991 | locus YER111C, strain swi4, hits give low values 0.969 | locus YER155C, strain BEM2 (second series), hits give low values 0.984 | locus YER155C, strain BEM2, hits give low values 1.01 | locus YER167W, strain BCK2, hits give low values 1.01 | locus YFR010W, strain ubp6, hits give low values 0.959 | locus YGL078C, strain dbp3, hits give low values 0.997 | locus YGL086W, strain mad1, hits give low values 1.02 | locus YGL167C, strain pmr1, hits give low values 0.983 | locus YGL173C, strain kem1, hits give low values 0.986 | locus YGL227W, strain vid30, hits give low values 0.982 | locus YGL240W, strain doc1, hits give low values 0.956 | locus YGL248W, strain PDE1, hits give low values 1.01 | locus YGL253W, strain hxk2, hits give low values 0.948 | locus YGR078C, strain PAC10, hits give low values 1.02 | locus YGR135W, strain pre9, hits give low values 0.996 | locus YGR252W, strain gcn5, hits give low values 0.912 | locus YHR013C, strain ard1, hits give low values 0.942 | locus YHR027C, strain rpn1, hits give low values 0.971 | locus YHR030C, strain SLT2, hits give low values 1.02 | locus YHR079C, strain IRE1 (second series), hits give low values 0.993 | locus YHR079C, strain IRE1, hits give low values 1.02 | locus YHR094C, strain hxt1, hits give low values 1 | locus YHR129C, strain ARP1, hits give low values 1.01 | locus YHR142W, strain chs7, hits give low values 0.954 | locus YHR200W, strain rpn10, hits give low values 1 | locus YIL066C, strain RNR3, hits give low values 1.04 | locus YIL073C, strain SPO22, hits give low values 1.02 | locus YIL125W, strain kgd1, hits give low values 1 | locus YIR030C, strain dcg1, hits give low values 1.01 | locus YJL092W, strain hpr5, hits give low values 0.985 | locus YJL095W, strain BCK1 (second series), hits give low values 0.965 | locus YJL095W, strain BCK1, hits give low values 1 and 1.04 | locus YJL115W, strain asf1, hits give low values 0.946 | locus YJL129C, strain trk1, hits give low values 0.951 | locus YJL134W, strain LCB3, hits give low values 1.01 | locus YJL154C, strain vps35, hits give low values 0.983 | locus YJL164C, strain tpk1, hits give low values 0.959 | locus YJL166W, strain qcr8, hits give low values 0.999 | locus YJL168C, strain set2, hits give low values 0.992 | locus YJL187C, strain SWE1 (second series), hits give low values 1.01 | locus YJL187C, strain SWE1, hits give low values 0.973 | locus YJR043C, strain POL32, hits give low values 1.04 | locus YJR066W, strain TOR1, hits give low values 0.965
